Source: PubChem BioAssay (several laboratories)
Shown are actives, neighbours in structure and some others; about 2.2% of the full set was active somewhere.
Ba/F3 V617F tox = reduce viability of Ba/F3 cells dependent on JAK2V617F; Ba/F3 EpoR-JAK2V617F viability, ATP luminescence; inhibition, % at 5.6 µM; actives 1.1% (n = 220,000); AID 1446;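 active = inhibition above the campaign mean plus 3 SD over all tested compounds, cut at about 24% in these data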;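 also: cytokine-independent growth of Ba/F3 cells driven by EpoR plus mutant JAK2; 0% = DMSO-treated cells and 100% = JAK inhibitor I control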
IEC-6 cytotox = IEC-6 cytotoxicity, counter-screen for KLF5 inhibitors; luminescence viability; AID 1825; inhibition, % at 5 µM; actives 0.78% (n = 290,000);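 also: 0% = plate median of test compound wells and 100% = cytotoxic reference compound wells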
BaF3 parental = parental Ba/F3 viability inhibition as JAK2V617F counter-screen; CellTiter-Glo ATP luminescence; inhibition, % at 5.6 µM; actives 1.1% (n = 220,000); AID 1486;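 active = inhibition above a per-campaign cutoff, the mean inhibition of all tested compounds plus 3 SD, cut at about 27% in these data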;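 also: 0% = DMSO wells and 100% = JAK Inhibitor I control wells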
aSyn 5UTR inh = 5' untranslated region of α-synuclein, MLPCN primary screen; alpha-synuclein 5'UTR reporter, inhibitor activity; inhibition, % (tested at 7.5 µM); actives 0.82% (n = 300,000); AID 1813; in the data active = inhibition above about 60%; inconclusive = no clear call, values can overlap the other calls;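 also: H4 neuroglioblastoma cells stably carrying SNCA 5'UTR luciferase fusion; 0% = DMSO wells and 100% = positive control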
APP transl inh = APP translation inhibition. inhibition, % at 2 µM. SH-SY5Y APP 5'UTR-luciferase reporter, luminescence. actives 0.82% (n = 190,000). AID 1285;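 active = inhibition above a set limit, derived from the sample mean plus 3 SD, cut at about 45% in these data; inconclusive = one replicate passes the limit while the other fails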
KLF5 inh = inhibitors of KLF5 expression | inhibition, % at 5 µM | actives 0.23% (n = 290,000) | AID 1700 | DLD-1 KLF5 promoter-luciferase reporter, luminescence;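 active = inhibition above a per-plate limit of that plate's mean compound inhibition plus 3 SD, cut at about 60% in these data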;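 also: 0% = DMSO wells and 100% = LY294002 at 200 µM; higher means less KLF5 promoter-driven luciferase light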
IEC-6 tox confirm = confirmation of cytotoxic compounds in rat IEC-6 intestinal epithelial cells. shares compounds with IEC-6 cytotox. IEC-6 rat intestinal epithelial viability, luminescence. inhibition, % at 5 µM. actives 63% (n = 1,900). AID 1907;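 also: 0% = vehicle and 100% = reference cytotoxic drug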
An asterisk follows results filed as active; i = inactive; ? = inconclusive; nt = not tested or not shown. Rule as the data show it, unless noted: active = inhibition above about 22%; inactive = the rest.

SMILES	Ba/F3 V617F tox	IEC-6 cytotox	BaF3 parental	aSyn 5UTR inh	APP transl inh	KLF5 inh	IEC-6 tox confirm
c1ccc(CNc2c3ccccc3nc3ccccc23)cc1	nt	26*	nt	-332	nt	-4	16
CCC(C)NC(=O)c1ccc(NC(=O)C2=C(C)OCCS2)cc1 (configuration not stated)	nt	3	nt	-5	nt	-25	nt
CCC(=O)Nc1cccc(C(=O)N(Cc2ccccc2)Cc2ccccc2)c1	nt	-3	nt	19	nt	-14	nt
Cc1ccc(Oc2nc3ccccn3c(=O)c2/C=C(\C#N)C(=O)NC2CCS(=O)(=O)C2)c(C)c1 (configuration not stated)	nt	56*	nt	-16	nt	-6	34*
CC(C)[C@H](NC(=O)c1ccccc1Cl)C(=O)Nc1nc(-c2ccccn2)cs1	0	40*	12	64*	3	27	40*
O=C(Nc1cnccn1)C1c2ccccc2Oc2ccccc21	-3	0	3	19	11	-9	nt
CCCOc1cccc(C(=O)Nc2ccc3c(c2)OCCO3)c1	nt	0	nt	-62	nt	-83	nt
CCOc1ccccc1NC(=O)c1cccc(NC(=O)c2ccco2)c1	82*	55*	68*	-185	91*	45	52*
O=C(O)/C=C\C(=O)Nc1ccccc1C#Cc1ccccc1	10	-5	13	-87	-73	-94	nt
Cc1cc(C)cc(NC(=O)CCn2c(=O)c3cccn3c3ccccc32)c1	nt	40*	nt	-3	nt	31	37*
COc1ccccc1CNS(=O)(=O)c1ccc(-c2cc(C)no2)cc1	nt	79*	nt	80*	nt	53	53*
Cc1nnc(N2CCOCC2)c2nn(-c3ccccc3)c(C)c12	2	6	6	5	17	-23	nt
O=C(O)c1ccccc1NC(=O)c1ccccc1Nc1ccccc1	nt	35*	nt	34	nt	21	11
COc1ccccc1NS(=O)(=O)c1ccc(-c2cc(C)no2)s1	nt	40*	nt	-102	nt	27	17
O=C(Nc1ccc(-c2nc3ncccc3o2)cc1)c1ccc([N+](=O)[O-])o1	nt	80*	nt	100*	nt	14	8
O=[N+]([O-])c1c(Nc2cccc(O)c2)cc(Cl)c2nonc12	nt	100*	nt	25	nt	4	29*
OCCC1CN(CCCc2ccccc2)CCN1Cc1ccccc1 (configuration not stated)	-4	23*	1	1	nt	-22	3
CC(C)(C)c1ccc(NC(=O)COC(=O)C2(C)CC2(Cl)Cl)cc1 (configuration not stated)	-3	-2	-3	-138	-27	-46	nt
O=C(NCc1cccnc1)c1ccc([N+](=O)[O-])o1	1	32*	-6	-117	7	-17	16
CCSc1nnc(NC(=O)c2cnccn2)s1	nt	nt	nt	-43	nt	nt	nt
CN1CCN(C(=S)NC(=O)c2ccc(C(C)(C)C)cc2)CC1	0	10	3	-21	17	12	nt
CCC(=O)Nc1ccc2c(c1)nc1n2CCN(C2CCCCC2)C1	-4	-4	-3	-8	2	-8	nt
COc1ccc(-n2ncc3c(N4CCC(C)CC4)ncnc32)cc1	nt	-6	nt	18	nt	-43	nt
O=C(Nc1nc2ccccc2[nH]1)C1CC1	18	33*	50*	-46	-10	-10	17
O=C(CN1C(=O)C2CCCCC2C1=O)Nc1nc(-c2ccccn2)cs1 (configuration not stated)	5	41*	1	46	39	25	14
SMILES	Ba/F3 V617F tox	IEC-6 cytotox	BaF3 parental	aSyn 5UTR inh	APP transl inh	KLF5 inh	IEC-6 tox confirm
COC(=O)COc1cccc2c(=O)n(CC(=O)N3CCCCC3)ccc12	-2	-5	-1	10	nt	-23	nt
COC(C(=O)Nc1ccccc1C(=O)N1CCOCC1)c1ccccc1 (configuration not stated)	nt	-5	nt	11	nt	-17	nt
O=C(CN(Cc1ccc(F)cc1)C(=O)CCC(=O)Nc1nccs1)NCC1CCCO1 (configuration not stated)	nt	4	nt	-24	nt	-4	nt
CCOC(=O)c1cccc(NC(=O)COC)c1	-4	3	1	-2	-2	3	nt
COc1ccc(OC)c(S(=O)(=O)N/N=C(/C)c2ccc3c(c2)OCO3)c1	nt	0	nt	9	nt	-16	nt
CCOc1ccc2c(c1)OC(c1ccc(OC)cc1)(C(F)(F)F)NC2=O (configuration not stated)	78*	81*	77*	96*	91*	45	55*
CCCNC(=O)c1ccc(COc2ccc(CCC)cc2OC)o1	nt	2	nt	-16	nt	-79	nt
O=C(N/N=C/c1ccc([N+](=O)[O-])s1)c1ccccc1Br	5	4	2	47	38	-14	nt
NCCOc1ccccc1-c1ccccc1	-1	1	4	13	9	-6	nt
O=C(N/N=C/c1cccnc1)c1cc(-c2ccc(Br)cc2)nc2ccccc12	nt	26*	nt	nt	nt	11	21
CC(C)c1ccc(NC(=O)c2cc(S(=O)(=O)N3CCCCC3)c[nH]2)cc1	nt	-3	nt	-16	nt	-35	nt
Cc1ccc(-c2nc3ncccc3o2)cc1NC(=O)c1ccc([N+](=O)[O-])o1	nt	98*	nt	i	nt	-7	20
COc1ccc(-c2nn(-c3ccccc3)cc2/C=N/O)cc1OC	nt	27*	nt	-5	nt	-54	14
CCOc1ccc2[nH]c(C(=O)N/N=C/c3ccccc3OC)cc2c1	nt	48*	nt	-116	nt	60	14
COc1ccccc1CNC(=O)c1ccc(OC(F)F)c(OC)c1	0	35*	0	4	-16	0	2
COc1cc(OC)c(NC2=CC(=O)C(=O)c3ccccc32)cc1Cl	nt	78*	nt	107*	nt	42	31*
C=CCn1cc(C(=O)NCCOC)c(=O)c2cc(S(=O)(=O)N3CCCCCC3)ccc21	nt	24*	nt	2	nt	-16	19
CCOC(=O)Nc1nc(-c2ccccc2)c(C(=O)c2ccccc2)s1	80*	86*	80*	117*	94*	55	58*
CCCCn1c(Cn2nc(C(=O)O)c3ccccc3c2=O)nc2cc(S(N)(=O)=O)ccc21	nt	-5	nt	2	nt	-14	nt
CCOCCCNc1ncnc2c1[nH]c1ccccc12	3	10	22	-20	-7	-10	nt
Cc1cccc(NC(=O)Cn2cc(C(=O)C3CC3)c3ccccc32)c1C	nt	29*	nt	-11	nt	-12	16
Cc1ccc(C)c(C(=O)Cn2ncc(Cl)c(Cl)c2=O)c1	12	7	2	13	38	-12	nt
COc1ccc(N2CC(C(=O)Nc3nc4ccc(F)cc4s3)CC2=O)c(OC)c1 (configuration not stated)	nt	-4	nt	-18	nt	-34	nt
CCCc1nc2ccccc2c(C(=O)OC(C)C(=O)NCc2ccc3c(c2)OCO3)c1CC (configuration not stated)	-1	1	4	26	13	-5	nt
